# Experimental data published in PubChem BioAssay (NCI).
# Compounds without any hit were thinned out: in the full panel of roughly 83,000, 20% have a hit.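 Activity criterion: percent growth below 10, measured after cells in 96-well plates were exposed to a single compound concentration for 48 hours.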 A number with no mark means an inactive call. Calls of active or inactive are those of the source.
# How the values were obtained:
# Experiment in all cases: NCI-60 one-dose screen, 48 h (100 = growth as untreated, 0 = no growth, -100 = all killed)
# Details in all cases: 10 µM unless noted
# DU-145 prostate = tested on: DU-145 prostate
# MALME-3M melanoma = tested on: MALME-3M melanoma
# MDA-MB-231 breast = tested on: MDA-MB-231 breast
# RXF 393 renal = tested on: RXF 393 renal
# SF-268 CNS = tested on: SF-268 CNS
# SF-295 CNS = tested on: SF-295 CNS
# SF-539 CNS = tested on: SF-539 CNS
# UACC-257 melanoma = tested on: UACC-257 melanoma
# M14 melanoma = tested on: M14 melanoma
Structure (SMILES),growth (DU-145 prostate),growth (MALME-3M melanoma),growth (MDA-MB-231 breast),growth (RXF 393 renal),growth (SF-268 CNS),growth (SF-295 CNS),growth (SF-539 CNS),growth (UACC-257 melanoma),growth (M14 melanoma)
COc1ccc(C(=O)CC#N)cc1,107%,123%,96.8%,106%,107%,131%,121%,102%,110%
COC(=O)C(CC=O)C(=O)C(=O)Nc1cccc(C(F)(F)F)c1 (configuration not stated),110%,113%,90.2%,103%,95%,110%,99.9%,66.5%,106%
COc1cc(C(=O)Nc2cc3c(cc2Oc2cc(C)cc(C)c2)C(=O)N(C)[C@@H](CC(=O)N(C)O)C(=O)N3)c(Br)c(OC)c1OC,-31.7% (active),-55.3% (active),-34.3% (active),-56.7% (active),-27.1% (active),-34.6% (active),-46.7% (active),-12.4% (active),-88.2% (active)
Cc1cc2c(c(C)c1Cl)C(=O)/C(=C/c1ccc(O)c(O)c1)O2,109%,111%,91.3%,113%,108%,103%,100%,97.7%,95.2%
Clc1ccc(-c2ccc(CNCC3CCNCC3)o2)c(-c2ccccc2)c1,-94.2% (active),-85.4% (active),-86.5% (active),-88.2% (active),-82% (active),-86.1% (active),-90.3% (active),-75.3% (active),-83.3% (active)
N#C/C(=C\c1cccc(C#N)c1)c1ccccc1,101%,98.9%,102%,108%,99%,99.5%,99.4%,99.2%,104%
COc1ccc(C(=O)c2nc3ccccc3n2CC(=O)c2ccc(F)cc2)cc1,104%,68.6%,83%,89.1%,100%,190%,101%,86%,82.8%
COc1ccc(/C=C/c2nc(Nc3ccc(S(=O)(=O)NC(C)=O)cc3)c3ccccc3n2)cc1,69.5%,99.1%,72.4%,103%,85.3%,81.2%,97.3%,89.4%,45.5%
O=C(NNc1nc2c(F)cccc2n2cccc12)c1cnccn1,26.2%,18.3%,31.7%,37.5%,30.6%,8.17% (active),-0.386% (active),16.2%,3.21% (active)
CN1C(N2CCN(S(=O)(=O)c3ccccc3)CC2)=NS(=O)(=O)c2ccccc21,139%,103%,104%,-6.07% (active),101%,39.9%,111%,61.5%,99.8%
COCCCN1CC(O)=C(c2nc(-c3ccc(C)cc3)cs2)C1=N,102%,101%,96.1%,94.3%,223%,123%,96.9%,83.7%,100%
CC1(C)NCCC[C@]2(C)[C@H]3CC[C@@H]4[C@H]5[C@H](C(=O)/C=C/c6ccco6)CC[C@]5(CO)CC[C@@]4(C)[C@]3(C)CC[C@@H]12,97.4%,78.7%,96.2%,89.2%,95.7%,113%,87.8%,91.9%,91.3%
CCN1Cc2nc3sc(C)c(C)c3c(=O)n2C=C1C,61.8%,79%,58.3%,45.8%,101%,81%,70%,69.3%,27.5%
Cc1ccc(NS(=O)(=O)c2ccc(-c3cnc(C4CC4)o3)cc2)cc1C(F)(F)F,87.1%,65.8%,78.8%,69.4%,77.5%,43.6%,65.5%,73.7%,48.6%
CC[C@]12C=CCN3CC[C@@]4(c5cc(NC(=O)CCC(=O)O[C@H]6CC[C@H]7[C@@H]8CCC9=CC(=O)CC[C@@H]9[C@H]8CC[C@]67C)c(OC)cc5N(C)[C@H]4[C@@](O)(C(=O)OC)[C@@H]1OC(C)=O)[C@@H]32,82.2%,98.9%,68.5%,82.7%,74.4%,86.3%,94.8%,76.2%,77.1%
OC(c1cccc(C(F)(F)F)c1)c1cnccc1NC1CCCCC1 (configuration not stated),85%,83.2%,66.1%,78.8%,89.6%,81%,91.7%,87%,87.9%
COc1ccc(-c2nc([C@@H](C)Sc3nc(N)cc(N)n3)c(C)s2)cc1OCCN1CCOCC1,111%,102%,66.6%,96%,102%,97.6%,111%,100%,114%
C=C1C(=O)O[C@H]2[C@H]1CC/C(CNC(=O)c1cccc3ccccc13)=C\CC[C@@]1(C)O[C@@H]21,33.8%,36.2%,34.1%,27.5%,63.1%,85.9%,59.7%,66.2%,38.2%
C=C(C)[C@@H]1CC[C@]2(C(=O)N[C@H](CO)Cc3ccccc3)CC[C@]3(C)[C@H](CC[C@@H]4[C@@]5(C)CCCNC(C)(C)[C@@H]5CC[C@]43C)[C@@H]12,-87.4% (active),-82.9% (active),-87.1% (active),-91.5% (active),-81.2% (active),-91.8% (active),-87.7% (active),-88.8% (active),-90.2% (active)
Oc1ccc(OCCOc2ccc(O)cc2)cc1,61.4%,62%,50.3%,71.7%,61%,32.7%,28%,83.8%,15.8%
C[C@H]1[C@H]2[C@H]3CC[C@@H]4[C@@]5(C)CC[C@H](O)C(C)(C)[C@@H]5CC[C@@]4(C)[C@]3(C)CC[C@]23CO[C@]1(C)[C@@H](C(=O)/C=C\c1ccco1)C3,102%,-11.3% (active),82.9%,110%,96.3%,110%,99.7%,-8.91% (active),34.4%
C/C=C(\C)C(=O)NC1=CC[C@@]2(C)C(=CCC3C2CC[C@@]2(C)C3CC[C@@H]2C(C)N(C)C)C1=O (some centres not stated),64.6%,-42.9% (active),34.8%,10.7%,10.4%,31.7%,-49% (active),2.46% (active),-32.1% (active)
Cc1nc2sccn2c1-c1cn2ccsc2n1,76.3%,77.7%,81.3%,77.5%,102%,89.9%,90.5%,91%,93.7%
CC1(C)NCCC[C@]2(C)[C@H]3CC(=O)[C@H]4[C@@H]5C[C@](C)(CO)CC[C@]5(C)CC[C@@]4(C)[C@]3(C)CC[C@@H]12,96.4%,102%,118%,91.4%,85.3%,106%,91.2%,114%,92.6%
O=C1c2c(c3c4cccc(F)c4[nH]c3c3ccc4ccccc4c23)C(=O)N1O,55.1%,76.8%,70.8%,46.9%,32.5%,47.9%,40.4%,67.5%,38.3%
COCc1cnccc1NC1CCCCCC1,108%,105%,101%,100%,101%,101%,101%,99.5%,94.2%
CC(=O)Oc1ccc(/C=N/NC(N)=S)nc1,81.5%,97.8%,87.1%,34.7%,66.5%,104%,20.4%,81.4%,58.2%
NS(=O)(=O)c1ccc(CCN2C(=O)c3cc(Cl)c(Cl)cc3C2=O)cc1,104%,110%,107%,120%,98.1%,99.7%,106%,99.7%,106%
